From PubChem BioAssay (NCATS)
Inconclusive results are not listed. Calls of active or inactive are those of the source. Calls follow the shape of the dose curve; as a rule, active = well fitted cell-killing curve with a large enough effect; inconclusive = small, poorly fitted or top-dose-only effect, or effect the other way; inactive = flat fitted curve, though single readings scatter.

test system: Tov-21-G; assay: Primary qHTS to identify gynecologic anti-cancer compounds using libraries of approved drugs and bioactive compounds (AID 1345084); details: Gynecologic cancer cell panel viability, ATPlite luminescence, 48 h; series mostly up to 57.5 µM; activity change, negative = cytotoxicity: at the top concentration; also: nearly all actives have a fitted effect of over 55% in size
Procedure, shortened: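 Cytotoxicity screen measuring ATP content by luciferase luminescence. Each compound is applied at five concentrations for 48 h at 37 C with 5% CO2.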
% is scaled to controls: 0 for no effect and ±100 for the full control effect.

| Structure (SMILES) | activity change, negative = cytotoxicity |
| --- | --- |
| O=C(OCC(COC(=O)c1cccnc1)(COC(=O)c1cccnc1)COC(=O)c1cccnc1)c1cccnc1 | 1.7% (inactive) |
| O=P(O)(O)OCC(O)CO (centres undefined) | 3.86% (inactive) |
| CC(C)C(C)(C)C(C)(C)C(C)(C)S | -0.151% [at 116 µM] (inactive) |
| CCOC(=O)NNc1ccc(N(CC)CC(C)O)nn1 (centres undefined) | -6.79% (inactive) |
| O=C(Oc1ccccc1)c1cccc(C(=O)Oc2ccccc2)c1 | -6.17% [at 116 µM] (inactive) |
| CCNC(=O)NCCCOc1cccc(CN2CCCCC2)c1 | 0.461% (inactive) |
| CC(=O)OCC[N+](C)(C)C | -2.39% (inactive) |
| Nc1c[n+](N2CCOCC2)no1 | 3.81% (inactive) |
| O=C1CC[C@H](C(=O)N2CCCCC2)N1 | 7.71% (inactive) |
| COc1ccccc1OCC1CNC(=O)O1 (centres undefined) | 2.91% (inactive) |
| c1ccc2occc2c1 | -3.84% [at 116 µM] (inactive) |
| O=C(Oc1ccccc1)c1ccccc1O | 4.95% (inactive) |
| CC(C(=O)O)c1ccc(/C=C2\CCCCC2=O)cc1 (centres undefined) | -0.242% (inactive) |
| Cc1nc([N+](=O)[O-])cn1-c1ccc([N+](=O)[O-])cc1 | 5.6% (inactive) |
| CC(COc1ccccc1)NN (centres undefined) | -2.3% (inactive) |
| C1N2CN3CN1CN(C2)C3 | 5.32% (inactive) |
| O=C(CCCCCCCCC#CI)Oc1ccccc1 | 0.288% (inactive) |
| O=C(c1ccccc1)c1ccccc1 | -0.315% (inactive) |
| CC(=O)OCC(=O)[C@@]1(O)[C@H](OC(C)=O)C[C@H]2[C@@H]3CCC4=CC(=O)C=C[C@]4(C)[C@@]3(F)[C@@H](O)C[C@@]21C | -4.52% (inactive) |
| CC1c2ccccc2CN1NC(=O)c1ccc(Cl)c(S(N)(=O)=O)c1 (centres undefined) | -0.724% (inactive) |

| Structure (SMILES) | activity change, negative = cytotoxicity |
| --- | --- |
| CN1C(=O)c2ccccc2C1=O | -2.22% [at 116 µM] (inactive) |
| CC(C)(C)C(=O)OCOC(=O)C1N2C(=O)CC2S(=O)(=O)C1(C)C (centres undefined) | -0.299% (inactive) |
| CO/N=C(/C(=O)N[C@@H]1C(=O)N2C(C(=O)O)=C(Cn3nnc(C)n3)CS[C@H]12)c1csc(N)n1 | 6.65% (inactive) |
| CCOc1ccc(NS(=O)(=O)c2ccc(N)cc2)nn1 | 0.729% (inactive) |
| Cc1ccc(O)cc1 | -11.8% (inactive) |
| C[N+]1(CC2COC(c3ccccc3)(c3ccccc3)O2)CCCCC1 (centres undefined) | -0.687% [at 25.3 µM] (inactive) |
| CC(C)(C)C(O)/C=C/c1ccc2c(c1)OCO2 (centres undefined) | -9.48% (inactive) |
| CO/N=C(/C(=O)N[C@@H]1C(=O)N2C(C(=O)OCOC(=O)C(C)(C)C)=C(C)CS[C@H]12)c1csc(N)n1 | 16.9% (inactive) |
| CC(C)=CCC/C(C)=C/CC/C(C)=C/CCC(=O)OC/C=C(\C)CCC=C(C)C | -0.569% (inactive) |
| CCOC(=O)Cn1cccc1-c1nc(-c2ccc(OC)cc2)c(-c2ccc(OC)cc2)s1 | 1.07% (inactive) |
| OCc1cccnc1 | -2.13% (inactive) |
| CC(C)(C)c1nnc(NS(=O)(=O)c2ccccc2)s1 | -0.413% (inactive) |
| O=C(O)CCCC[C@@H]1SC[C@@H]2NC(=O)N[C@@H]21 | -18.4% (inactive) |
| O=C(O)[C@H](O)[C@@H](O)[C@H](O[C@@H]1O[C@H](CO)[C@H](O)[C@H](O)[C@H]1O)[C@H](O)CO | -3.15% (inactive) |
| N[C@@H](Cc1cc(I)c(O)c(I)c1)C(=O)O | -4.42% (inactive) |
| CC1CN(c2cc3c(cc2F)c(=O)c(C(=O)O)cn3-c2ccc(F)cc2F)CCN1 (centres undefined) | -0.759% [at 6.55 µM] (inactive) |
| Brc1ccccc1-c1ccccc1 | -2.24% [at 116 µM] (inactive) |
| CCC(C(=O)NC(=O)NC(C)=O)c1ccccc1 (centres undefined) | 4.42% (inactive) |
| C1=CC2C3C=CC(C3)C2C1 (centres undefined) | -1.48% [at 116 µM] (inactive) |
